According to PubChem BioAssay AID485347 (National Center for Advancing Translational Sciences (NCATS), 2010):
In all, about 340,000 compounds went through this assay and about 1,200 (0.35%) were called active. The list comes from a sample in which actives are over-represented; it also holds similar structures and randomly drawn compounds. A number with no mark means an inactive call.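 Rule for the calls: active = potentiation over 3 SD above the plate norm (cut at about 30% in these data); inactive = the rest.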

target: D(2) dopamine receptor (Homo sapiens) (UniProt P14416); assay: HTS Assay for Positive Allosteric Modulators of the Human D2 Dopamine Receptor: Primary Screen for Potentiators; details: HEK293 T-REx D2, calcium flux, EC20 dopamine potentiation; at 10 µM; active compounds read high; note: 0% is about no effect
From the text: NIH Chemical Genomics Center [NCGC] NIH Molecular Libraries Probe Centers Network [MLPCN] MLPCN Grant: NS064831-01 Assay Submitter (PI): David Sibley Dopamine receptors (DARs) are involved in the etiology and/or therapy of a number of neuropsychiatric and endocrine disorders. For instance, all receptor-based antiparkinsonian drugs work via stimulating the D2 DAR subtype whereas all FDA-approved antipsychotic agents are antagonists of this receptor. […] There are three different types of allosteric modulators that we are seeking, two of which will stimulate or augment receptor signaling, allosteric agonists and potentiators, while the third, allosteric antagonists, will attenuate receptor signaling. The present primary screening assay measures compound potentiation of an EC20 dopamine response by tracking calcium flux in a […], inducible Hek293 Trex D2 cell line.
Freshly passaged cells are plated in 1536 well black, clear bottom plates at a density of 4000 cells/well in 3 ul of complete media containing 1x tetracycline inducer. After an overnight incubation at 30 C in 5% CO2, cells are loaded with 2 ul of the no wash Calcium Assay Kit (ABD Bioquest) and incubated at room temperature for 30 to 90 minutes. A 10 cycle (1 second/cycle) baseline measurement is taken and then the FDSS online 1536 pintool delivers 23 nl of compound library (as well as dopamine controls) to the plate. The plate is measured for kinetically at 1 cycle/sec for 180 seconds and is considered to be the agonist portion of the assay (eg, compounds which activate a positive calcium response during this portion are flagged as potential agonists). Following the 180 second read, 1 ul of an EC20 of dopamine is delivered by an onboard pipette head. Measurements are taken kinetically for an additional 180 seconds.

Sequence of D(2) dopamine receptor (Homo sapiens) (P14416 whole entry, looked up): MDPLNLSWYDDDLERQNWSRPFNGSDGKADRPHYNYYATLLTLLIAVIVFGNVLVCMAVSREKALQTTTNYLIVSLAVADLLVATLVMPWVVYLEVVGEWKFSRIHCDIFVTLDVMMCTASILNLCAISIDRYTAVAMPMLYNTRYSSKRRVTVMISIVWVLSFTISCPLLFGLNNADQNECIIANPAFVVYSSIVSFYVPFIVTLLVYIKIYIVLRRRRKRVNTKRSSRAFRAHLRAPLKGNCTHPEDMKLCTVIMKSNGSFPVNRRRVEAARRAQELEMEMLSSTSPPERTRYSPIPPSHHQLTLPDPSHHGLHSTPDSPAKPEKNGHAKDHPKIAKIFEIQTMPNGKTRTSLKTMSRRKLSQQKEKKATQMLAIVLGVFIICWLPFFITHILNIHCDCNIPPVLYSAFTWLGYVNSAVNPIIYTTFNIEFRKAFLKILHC

**Q.** With `O=C(NCC(c1cccnc1)N1CCN(c2ccccc2)CC1)Oc1ccccc1` (stereo not given) as the compound, how does the potentiation read?
**A.** The potentiation was 43.6% (active).

**Q.** For `Cc1cccc(Cn2cccc(C(=O)Nc3ccc4c(c3)OCCO4)c2=O)c1`, which potentiation is on record?
**A.** Its potentiation is -8.38%.

**Q.** `Cc1ccc(NC(=O)N(Cc2ccc3c(c2)OCO3)C2CCN(Cc3ccccc3)CC2)cc1F` was tested. Which potentiation did it give?
**A.** The potentiation was 2.88%.

**Q.** With `COc1ccccc1N1CCN(C(CNC(=O)Oc2ccccc2)c2cccnc2)CC1` (stereo not given) as the compound, how does the potentiation read?
**A.** Its potentiation is -0.508%.

**Q.** With `COC(=O)C(c1ccccc1)N1CCCCCC1` (stereo not given) as the compound, how does the potentiation read?
**A.** The potentiation was 5.6%.
